Data: PubChem BioAssay
“And” between values parts separate entries of the source, which are not always exact repeats. Identical values can stand only once. The source made the active and inactive calls.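 Rule for the calls, unless noted: active = inhibition at or above 50% relative to wild type and mutant plate controls; inactive = inhibition below 50%.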

What was measured:
[1] = inhibitors of TNFa-induced NFkB p65 translocation, primary screen, imaging, HUVEC, MLSMR starter and 10KST1 sets (AID 438;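 active = inhibition above 20% together with a positive visual image hit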;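 note: compound added about 3h40 before a 20 min TNFalpha stimulation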;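 for inhibition: signal is the nuclear over cytoplasmic p65 intensity ratio per well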); details: HUVEC TNFa-induced p65 nuclear translocation; cell count: measured here: nuclei count (cytotoxicity indicator), at 2.08 µM; inhibition: at 2 µM, stronger effect = higher value, 0% TNFa-plus-vehicle, 100% no-TNFa wells
[2] = inhibitors of mutant huntingtin aggregation, primary screen, imaging, exon1htt(103Q)mCFP cells, high-content imaging (AID 483;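 active = visual image review flags a hit and inhibition of aggregation exceeds 20%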;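 note: compound exposure lasted 3 days before fixation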;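 for nuclei count: percent of the per-plate median nuclei count of sample wells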); details: exon1htt(103Q)mCFP cell line, aggregate imaging, at 2 µM; inhibition of aggregation: stronger effect = higher value; nuclei count: measured here: cell count, toxicity
[3] = inhibitors of E-selectin induction by TNFa, primary screen, imaging, HUVEC, immunofluorescence, MLSMR starter and 10KST1 sets (AID 487;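 active = visually confirmed hit in the image check and inhibition above 20%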;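 for inhibition: signal is fraction of cell area covered by stained E-selectin grains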;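 for nuclei count: 100% = median nuclei count of all wells on the same plate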); details: HUVEC TNFalpha-induced E-selectin immunofluorescence imaging, at 2 µM; inhibition: stronger effect = higher value; nuclei count: measured here: cell number, toxicity
[4] = DUSP6 inhibitors restoring Erk phosphorylation by chemical complementation, primary imaging in DUSP6-transfected HeLa (AID 609;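 active = compounds giving at least 50% inhibition in the cell-based MKP-3 phosphatase rescue imaging test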;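 for inhibition: phospho-Erk level distribution per well compared with pooled transfected vehicle control wells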); details: HeLa MKP-3 transfected, phospho-Erk imaging KS statistic, at 10 µM, cells stimulated with TPA for 15 min
[5] = target: Dual specificity protein phosphatase 6 (Homo sapiens) (UniProt Q16828); test: as above; details: HeLa MKP-3 transfected, phospho-Erk imaging KS statistic; at 10 µM; stronger effect = higher value; cells stimulated with TPA for 15 min
Sequence of Dual specificity protein phosphatase 6 (Homo sapiens) (Q16828 whole entry, looked up): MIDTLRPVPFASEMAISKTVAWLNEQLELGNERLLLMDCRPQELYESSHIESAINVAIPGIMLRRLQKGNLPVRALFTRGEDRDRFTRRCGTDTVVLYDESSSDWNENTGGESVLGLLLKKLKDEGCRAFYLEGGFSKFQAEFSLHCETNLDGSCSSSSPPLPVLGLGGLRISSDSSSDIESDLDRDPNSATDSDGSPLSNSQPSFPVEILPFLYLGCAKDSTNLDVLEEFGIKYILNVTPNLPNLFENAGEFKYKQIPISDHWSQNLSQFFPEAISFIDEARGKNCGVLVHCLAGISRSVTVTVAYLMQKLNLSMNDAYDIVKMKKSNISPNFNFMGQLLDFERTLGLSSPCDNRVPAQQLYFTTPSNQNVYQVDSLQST

[6] = target: Voltage-gated potassium channel subunit beta-2 (Rattus norvegicus) (UniProt P62483); test: KvBeta enzyme negative modulators, primary screen, biochemical, NADPH fluorescence (AID 622;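 active = fluorescence slope higher than the sample average by over 3 SD, cut at about -0.22 in these data, passing the limit was not always enough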;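 note: slope of raw intensity against log time taken from 70 to 1610 s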); details: recombinant KvBeta, 4-cyanobenzaldehyde reduction, at 10 µM, stronger effect = higher value
Sequence of Voltage-gated potassium channel subunit beta-2 (Rattus norvegicus) (P62483 whole entry, looked up): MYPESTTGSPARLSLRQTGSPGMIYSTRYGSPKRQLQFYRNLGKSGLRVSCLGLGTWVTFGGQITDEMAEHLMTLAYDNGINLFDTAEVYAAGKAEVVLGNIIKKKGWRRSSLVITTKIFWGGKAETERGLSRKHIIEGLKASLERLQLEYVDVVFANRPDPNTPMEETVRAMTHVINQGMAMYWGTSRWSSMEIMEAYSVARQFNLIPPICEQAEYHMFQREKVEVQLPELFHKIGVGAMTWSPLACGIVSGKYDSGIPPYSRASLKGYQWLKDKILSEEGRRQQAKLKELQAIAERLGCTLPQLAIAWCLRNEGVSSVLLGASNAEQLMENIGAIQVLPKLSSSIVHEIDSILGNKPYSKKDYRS

[7] = target: Voltage-gated potassium channel subunit beta-2 (Rattus norvegicus) (UniProt P62483); test: KvBeta positive modulators, primary screen, biochemical, NADPH fluorescence (AID 623;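 active = NADPH fluorescence slope more negative than the mean of all samples by about 3 SD, 99.7% confidence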;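 note: fluorescence intensity change per second fitted from 20 to 320 s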); details: Recombinant KvBeta, NADPH fluorescence decrease slope, 10 min; at 10 µM; stronger effect = lower value
[8] = target: Alpha-2C adrenergic receptor (Homo sapiens) (UniProt P18825); test: modulators of alpha2C/GIRK thallium flux, primary screen, cell-based, HEK293 alpha2C/GIRK1/2 (AID 624;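 active = fluorescence slope after compound addition differing from the mean of all screened samples at 99.7% confidence, in either direction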;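 note: slope of fluorescence ratio to pre-addition baseline per second over 15 to 24 s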); details: thallium flux BTC fluorescence, at 10 µM, actives lie on both sides
Sequence of Alpha-2C adrenergic receptor (Homo sapiens) (P18825 whole entry, looked up): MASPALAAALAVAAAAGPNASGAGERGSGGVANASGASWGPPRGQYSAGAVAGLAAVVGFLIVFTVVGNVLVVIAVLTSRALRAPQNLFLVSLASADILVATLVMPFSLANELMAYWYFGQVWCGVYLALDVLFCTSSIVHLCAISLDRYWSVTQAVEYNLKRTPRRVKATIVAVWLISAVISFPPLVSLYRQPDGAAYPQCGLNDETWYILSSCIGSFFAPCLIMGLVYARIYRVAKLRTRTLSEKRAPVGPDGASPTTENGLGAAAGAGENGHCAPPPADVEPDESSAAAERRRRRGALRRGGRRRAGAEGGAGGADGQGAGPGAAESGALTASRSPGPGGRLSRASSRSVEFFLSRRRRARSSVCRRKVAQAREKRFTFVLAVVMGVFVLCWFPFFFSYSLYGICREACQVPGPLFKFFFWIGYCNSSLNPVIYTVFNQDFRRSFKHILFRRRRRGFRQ

[9] = inhibitors of larval lipid processing in zebrafish, primary screen, whole organism, PED6 fluorescence, gall bladder and intestine (AID 686;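 active = a full or partial loss of lipid-probe fluorescence in the fish gall bladder, intestine or both, judged by eye; inactive = no fluorescence loss, or compound toxic to the fish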;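 note: larvae 5 to 7 days old with five fish per well; signal comes from phospholipase A2 cleavage of quenched PED6 carried via bile; overnight exposure to compound and PED6 before scoring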); details: Zebrafish larvae PED6 lipid processing, fluorescence scoring; screened at 20 µM (by protocol)
[10] = inhibitors of Chlamydomonas gravitaxis, primary screen, whole organism, Chlamydomonas reinhardtii, WT vs cilia-less mutant, absorbance, 96-well (AID 463189); details: OD600 absorbance, 2 days, at 10 µM, stronger effect = higher value;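 note: 0% = wild type cc124 cells in DMSO and 100% = ciliumless bld1 mutant cells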
[11] = inhibitors of Sendai virus-induced IRF3 signaling, primary screen, TLR/RLR signaling modifier project, cell-based, Sendai virus stimulus, luciferase, 10K MLSCN set (AID 602276;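 active = inhibition at or above 50% at 10 µM; inactive = inhibition below 50%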;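 note: firefly luciferase from ISG56 promoter only with Renilla not read in this screen; 0% = Sendai virus plus DMSO and 100% = medium plus DMSO without virus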); details: HEK293 RL24 IRF3 luciferase reporter, at 10 µM, stronger effect = higher value
[12] = inhibitors of poly I:C-induced TLR3 signaling, primary screen, cell-based, poly I:C stimulus, luciferase, 10K MLSCN set (AID 602277;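 active = inhibition of the reporter signal at or above 50%; inactive = inhibition below 50%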); details: HEK293-TLR3 RL24 IRF3 luciferase reporter, at 10 µM, stronger effect = higher value
[13] = measured here: cell density z-score
[14] = measured here: nuclear c-Myc green intensity z-score
[15] = measured here: nuclear pErk red intensity z-score, stronger effect = higher value

Structure (SMILES)	cell count [1]	inhibition [1]	inhibition of aggregation [2]	nuclei count [2]	inhibition [3]	nuclei count [3]	z-score [4, 13]	z-score [4, 14]	z-score [4, 15]	inhibition [5]	fluorescence slope [6]	NADPH fluorescence slope [7]	slope [8]	outcome [9]	inhibition [10]	inhibition [11]	inhibition [12]
O=C(NC1CCS(=O)(=O)C1)N1CCCCC1 (stereo not given)	486	0.6% (inactive)	-3.3% (inactive)	106%	-68.8% (inactive)	126%	-0.342	1.35	0.612	1.6e-07% (inactive)	-0.485 (inactive)	-6.6e-05 (inactive)	0.00544 (inactive)	inactive	-28.4% (inactive)	11.2% (inactive)	18.8% (inactive)
CCOC(=O)[C@H](CCc1ccccc1)N[C@@H](C)C(=O)N1CCC[C@H]1C(=O)O	512	-1.7% (inactive)	-27.5% (inactive)	76.9%	-7.9% (inactive)	112%	1.2	0.592	-0.0475	11.3% (inactive)	-0.554 (inactive)	-1.6e-05 (inactive)	0.00627 (inactive)	inactive	34.1% (inactive)	9.18% (inactive)	28.5% (inactive)
CC[N+](C)(C)c1cccc(O)c1	610	-6.9% (inactive)	10.2% (inactive)	102%	-108% (inactive)	130%	-0.368	-0.0907	-0.21	3.45% (inactive)	-0.492 (inactive)	-5.2e-05 (inactive)	0.00476 (inactive)	inactive	6.97% (inactive) and -3.25% (inactive)	16.5% (inactive)	38.2% (inactive)
CCCCOc1ccc(C(=O)Nn2cnnc2)cc1	491	-0.8% (inactive)	14.2% (inactive)	96.9%	-83.6% (inactive)	100%	-0.477	-1.53	-0.77	-8.27% (inactive)	-0.32 (inactive)	-2.1e-05 (inactive)	0.00306 (inactive)	inactive	0.154% (inactive)	9.75% (inactive)	15.4% (inactive)
CCOC(=O)C1CSc2[nH]c(=O)sc2C1c1ccccc1 (stereo not given)	537	-1.3% (inactive)	-4% (inactive)	126%	-19.3% (inactive)	144%	0.417	-0.0363	0.692	-1.12% (inactive)	-0.378 (inactive)	-6.9e-05 (inactive)	0.00596 (inactive)	inactive	-4.31% (inactive)	5.91% (inactive)	99.1% (active)
CC(C)Sc1nc(N2CCCC2)c2c(c1C#N)CC(C)(C)OC2	547	-6.2% (inactive)	15.4% (inactive)	73.8%	-59.4% (inactive)	126%	1.33	-1.33	-0.539	24.4% (inactive)	-0.386 (inactive)	4.7e-06 (inactive)	0.00612 (inactive)	inactive	48.4% (inactive)	14% (inactive)	18.1% (inactive)
CSC1=C(C#N)C(C)CC(=O)N1 (stereo not given)	552	-5.8% (inactive)	-2% (inactive)	112%	1.9% (inactive)	108%	-0.957	-0.437	0.604	-5.89% (inactive)	-0.51 (inactive)	-6.2e-05 (inactive)	0.00463 (inactive)	inactive	19.4% (inactive)	13.8% (inactive)	12.5% (inactive)
C[C@]12C[C@H](O)[C@H]3[C@@H](CCC4=CC(=O)CC[C@@]43C)[C@@H]1CC[C@@H]2C(=O)CO	627	-3.6% (inactive)	-21.5% (inactive)	101%	-37.7% (inactive)	102%	0.905	0.0812	-0.546	9.37% (inactive)	-0.526 (inactive)	-4.5e-06 (inactive)	0.00481 (inactive)	inactive	3.78% (inactive) and -16.2% (inactive)	5.57% (inactive)	32.8% (inactive)
Cc1cn([C@H]2C[C@H](N=[N+]=[N-])[C@@H](CO)O2)c(=O)[nH]c1=O	663	-4% (inactive)	1.9% (inactive)	102%	-133% (inactive)	128%	-0.406	-0.912	2.26	-6.41% (inactive)	-0.476 (inactive)	3.5e-07 (inactive)	0.00535 (inactive)	inactive	-6.84% (inactive)	17.8% (inactive)	37% (inactive)
C=CCc1ccccc1OCC(O)CNC(C)C (stereo not given)	628	-8.8% (inactive)	-10% (inactive)	89.9%	-120% (inactive)	131%	1.42	0.365	-0.961	7.39% (inactive)	-0.466 (inactive)	-2.4e-05 (inactive)	0.00435 (inactive)	inactive	-2.53% (inactive) and -4.71% (inactive)	11.2% (inactive)	34.8% (inactive)
